Assay results: PubChem BioAssay (NCI)
Compounds without any hit were thinned out: in the full panel of roughly 83,000, 20% have a hit.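 Plates (96-well) were seeded with cells, treated with compound at one concentration, and incubated for 48 hours before percent growth was determined.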 A number with no mark means an inactive call. Activity calls are given as the source filed them. How the source made its calls: active means growth percent below 10; inactive means the rest.

What follows are molecules tested on TK-10 renal (assay: NCI-60 one-dose screen, 48 h (100 = growth as untreated, 0 = no growth, -100 = all killed)). Conditions: 10 µM unless noted.

SMILES | growth
O=[N+]([O-])c1ccc(N/N=C/c2c(O)ccc3ccccc23)nc1 | 47.3%
COc1cc(/C=C/c2nnc(-c3cc(-c4ccccc4)n[nH]3)o2)cc(OC)c1OC | 123%
COc1cccc(-c2nnc(N)o2)c1 | 121%
CSc1nc2c(c(=O)n1C)C(c1ccccc1)C1=C(N2)/C(=C/c2ccccc2)CCC1 (centres undefined) | 51%
CCCCCCC/C(=N\N=C(N)N)c1ccc(O)cc1 | 67.5%
CCOC(=O)c1c(NC(=O)C2CCCCC2C(=O)O)sc2c1CCCC2 (centres undefined) | 113%
C[N+]1(CCC[N+]2(C)C[C@@H]3[C@H](C2)[C@@H]2C=C[C@H]3C2)CCOCC1 (some centres undefined) | 113%
O=C(CCc1nnc(SCc2ccccc2)s1)c1nc2ccccc2[nH]1 | 95.8%
c1csc([C@@H]2C[C@@H]3Cc4ccc5ccccc5c4N2O3)c1 | 88.7%
CCCCCCC(C)(O)c1ccccc1 (centres undefined) | 106%
CCOC(Cc1c(N)[nH]c(=S)[nH]c1=O)OCC | 108%
CCN1C2=C(SC(=S)C1=C1SC(C(=O)OC)=C(C(=O)OC)S1)SC(=Nc1ccc(OC)cc1)C2=O | 30.3%
CCOc1nc(-c2ccccc2)cc2c(O)c(-c3nnco3)[nH]c(=O)c12 | 31.8%
COc1cccc2c1O/C(=C\c1c([N+](=O)[O-])ncn1C)C2=O | 109%
CCCc1cc(=O)n2c(C(=O)Nc3ccccc3OC)c(C(=O)Nc3ccc(F)cc3)sc2n1 | 37.7% [30 µM]
C=Cc1nn2c(CCC(=O)c3nc4ccccc4[nH]3)nnc2s1 | 131%
CCOC(=O)C(C(C)=O)c1nc2sc3cc(Cl)ccc3n2c(=N)c1C#N (centres undefined) | 157%

SMILES | growth
COc1ccc2nccc(/C=C/c3ccnc4ccc(OC)cc34)c2c1 | 148%
COc1ccc(-c2c(-c3cc(OC)c(OC)c(OC)c3)noc2N)cc1 | 67.3%
COc1ccc(-c2cc(C(=O)Nc3nc4cc(C)c(C)cc4s3)nc3cc(-c4ccccc4)nn23)cc1OC | 125%
COc1ccc(-c2cc(Cc3cccs3)c(=O)n(Cn3ccc4ccccc43)n2)cc1 | 98.1%
COc1ccc(-c2cc(Cc3cccs3)c(=O)n(Cn3cncn3)n2)cc1 | 113%
Cn1c(=O)c2c(nc(Br)n2CCC(=O)Nc2ccc(F)cc2)n(C)c1=O | 103%
COc1ccc(/C=C/C(=O)Nc2cccnc2Nc2ccc(F)cc2)cc1 | 113%
O=C1NCC(Nc2ccc(Br)cc2Cl)C(=O)N1 (centres undefined) | 110%
Cc1cc(C)c2c(c1)N1OC(C2)C[C@H]1/C=C/c1ccccc1 (some centres undefined) | 108%
Cc1cc(=O)n2n1-c1ccc(Cl)cc1NC(=O)C2 | 117%
CC[C@H](C)C(=O)O[C@H]1C[C@@H](C)C=C2C=C[C@H](C)[C@H](CC[C@@H]3C[C@@H](O)CC(=O)O3)[C@H]21 | 104%
O=C1/C(=C/c2ccc([N+](=O)[O-])o2)Oc2ccc(Br)cc21 | -28.5% (active)
O=C1NCN(c2ccccc2)C12CCN(CCCC(c1ccc(F)cc1)c1ccc(F)cc1)CC2 | 66.1%
N#Cc1cnc2cc(OC[C@H](O)CO)c(NC(=O)CC3CSSC3)cc2c1Nc1ccc(OCc2cccc(F)c2)c(Cl)c1 | -70.5% (active)
COc1ccc(OC)c2c1[nH]c(=O)c1c3ccccc3cn21 | -83.4% (active)
COc1cc(C2CC(=O)Nc3c2cc(Br)c2ccccc32)cc(Br)c1OC (centres undefined) | -7.53% (active)
COC(=O)CCC1=C(C)/C(=C/c2[nH]c(-c3ccc[nH]3)cc2OC)N=C1C | 28.1%

The molecules below were run on ACHN renal in the same assay as above. Conditions: 10 µM unless noted.

SMILES | growth
O=[N+]([O-])c1ccc(N/N=C/c2c(O)ccc3ccccc23)nc1 | 15%
COc1cc2c(-c3nc4cc(Cl)c(F)cc4s3)cc(=O)oc2c(C)c1OC | -83.8% (active)
COc1cccc(-c2nnc(N)o2)c1 | 103%
CSc1nc2c(c(=O)n1C)C(c1ccccc1)C1=C(N2)/C(=C/c2ccccc2)CCC1 (centres undefined) | 57.3%
CCCCCCC/C(=N\N=C(N)N)c1ccc(O)cc1 | 47.6%
CCOC(=O)c1c(NC(=O)C2CCCCC2C(=O)O)sc2c1CCCC2 (centres undefined) | 98.2%
C[N+]1(CCC[N+]2(C)C[C@@H]3[C@H](C2)[C@@H]2C=C[C@H]3C2)CCOCC1 (some centres undefined) | 90.9%
O=C(CCc1nnc(SCc2ccccc2)s1)c1nc2ccccc2[nH]1 | 94.4%
c1csc([C@@H]2C[C@@H]3Cc4ccc5ccccc5c4N2O3)c1 | 107%
O=C1/C(=C/c2ccc([N+](=O)[O-])s2)Oc2ccc(Br)cc21 | -64% (active)
CCCCCCC(C)(O)c1ccccc1 (centres undefined) | 103%
CCOC(Cc1c(N)[nH]c(=S)[nH]c1=O)OCC | 94.9%
CCN1C2=C(SC(=S)C1=C1SC(C(=O)OC)=C(C(=O)OC)S1)SC(=Nc1ccc(OC)cc1)C2=O | -74.3% (active)
CCOc1nc(-c2ccccc2)cc2c(O)c(-c3nnco3)[nH]c(=O)c12 | 52.3%
COc1cccc2c1O/C(=C\c1c([N+](=O)[O-])ncn1C)C2=O | 89%
CCCc1cc(=O)n2c(C(=O)Nc3ccccc3OC)c(C(=O)Nc3ccc(F)cc3)sc2n1 | 20.3% [30 µM]
C=Cc1nn2c(CCC(=O)c3nc4ccccc4[nH]3)nnc2s1 | 96.2%
CCOC(=O)C(C(C)=O)c1nc2sc3cc(Cl)ccc3n2c(=N)c1C#N (centres undefined) | 109%

SMILES | growth
COc1ccc2nccc(/C=C/c3ccnc4ccc(OC)cc34)c2c1 | 102%
COc1ccc(-c2cc(C(=O)Nc3nc4cc(C)c(C)cc4s3)nc3cc(-c4ccccc4)nn23)cc1OC | 106%
COc1ccc(-c2cc(Cc3cccs3)c(=O)n(Cn3ccc4ccccc43)n2)cc1 | 102%
COc1ccc(-c2cc(Cc3cccs3)c(=O)n(Cn3cncn3)n2)cc1 | 97.6%
Cn1c(=O)c2c(nc(Br)n2CCC(=O)Nc2ccc(F)cc2)n(C)c1=O | 102%
COc1ccc(/C=C/C(=O)Nc2cccnc2Nc2ccc(F)cc2)cc1 | 104%
O=C1NCC(Nc2ccc(Br)cc2Cl)C(=O)N1 (centres undefined) | 96.2%
CC/C=C\C=C/C(=O)N/C=C/CC1Cc2cccc(O)c2C(=O)O1 (centres undefined) | 145%
Cc1cc(C)c2c(c1)N1OC(C2)C[C@H]1/C=C/c1ccccc1 (some centres undefined) | 112%
Cc1cc(=O)n2n1-c1ccc(Cl)cc1NC(=O)C2 | 104%
CC[C@H](C)C(=O)O[C@H]1C[C@@H](C)C=C2C=C[C@H](C)[C@H](CC[C@@H]3C[C@@H](O)CC(=O)O3)[C@H]21 | 32.9%
O=C1/C(=C/c2ccc([N+](=O)[O-])o2)Oc2ccc(Br)cc21 | 1.25% (active)
O=C1NCN(c2ccccc2)C12CCN(CCCC(c1ccc(F)cc1)c1ccc(F)cc1)CC2 | 61.7%
N#Cc1cnc2cc(OC[C@H](O)CO)c(NC(=O)CC3CSSC3)cc2c1Nc1ccc(OCc2cccc(F)c2)c(Cl)c1 | 20.8%
COc1ccc(OC)c2c1[nH]c(=O)c1c3ccccc3cn21 | -84.6% (active)
COc1cc(C2CC(=O)Nc3c2cc(Br)c2ccccc32)cc(Br)c1OC (centres undefined) | 5.63% (active)
COC(=O)CCC1=C(C)/C(=C/c2[nH]c(-c3ccc[nH]3)cc2OC)N=C1C | 8.35% (active)
